The list is not random: actives were taken first. Their share in the collection is about 7.9%.
M1 antag: antagonists of rat M1 muscarinic receptor. P08482. hit rate 3.4% among 64,000. CHO-M1 cells, Fluo-4 calcium, ACh EC80 antagonist mode; active compounds read low. B-score at 10 µM;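 active means calcium fluorescence response, raw or row-and-column corrected B-score, differing from the plate sample mean either way at a set confidence level, mostly lower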
Her2 expr inh: lowers expression of human Her2 kinase. SKBR-3 HER2 protein level, AlphaScreen, 18-24 h; active compounds read low. AID 645. HER2 level % of control, % at 10 µM. P04626. hit rate 0.69% among 65,000;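 active means HER2 level under 5% of the carrier-only control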;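 further: 100% = DMSO carrier and 0% = 500 nM PU-H71 HSP90 inhibitor; lower value means stronger loss of Her2 protein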
Cav32 inh: inhibitors of human Cav3.2 T-type calcium channel. hit rate 4% among 100,000. B-score at 10 µM. O95180. Cav3.2-expressing cells, Fluo-4 calcium fluorescence FDSS; active compounds read low;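 active means single-dose well whose peak fluorescence ratio is a statistical outlier from its plate by either plate-standardised score or position-corrected B-score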
M1 agonist: M1 muscarinic receptor agonism; CHO-M1 cells, Fluo-4 calcium fluorescence, agonist mode; active compounds read high; B-score at 10 µM; hit rate 3% among 64,000; AID 626;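 active means fluorescence rise, raw or as B-score row- and column-corrected plate score, outside the 99.7% band of its plate's samples, either direction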
PLAP activator: activators of human placental alkaline phosphatase; purified PLAP enzyme, luminescent substrate read-out; active compounds read high; activation fold at 20 µM; hit rate 1.2% among 96,000; in the data active means activation fold above about 2
Target sequence (P05187 whole entry, looked up): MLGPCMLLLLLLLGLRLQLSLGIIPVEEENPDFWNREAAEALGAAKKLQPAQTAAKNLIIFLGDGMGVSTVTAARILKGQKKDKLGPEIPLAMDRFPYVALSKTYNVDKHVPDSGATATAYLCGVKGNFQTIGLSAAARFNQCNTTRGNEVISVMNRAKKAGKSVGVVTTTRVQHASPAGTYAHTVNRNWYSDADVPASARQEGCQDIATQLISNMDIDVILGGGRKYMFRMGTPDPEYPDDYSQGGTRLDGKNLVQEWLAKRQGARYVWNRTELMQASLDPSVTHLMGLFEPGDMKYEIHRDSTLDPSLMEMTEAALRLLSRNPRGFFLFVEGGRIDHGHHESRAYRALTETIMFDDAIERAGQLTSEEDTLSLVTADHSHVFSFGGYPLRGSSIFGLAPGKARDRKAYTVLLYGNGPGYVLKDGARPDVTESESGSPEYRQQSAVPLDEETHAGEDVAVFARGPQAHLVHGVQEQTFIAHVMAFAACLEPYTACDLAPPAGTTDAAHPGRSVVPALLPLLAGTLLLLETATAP
Numbers without * were called inactive; . = no result shown.

SMILES | M1 antag | Her2 expr inh | Cav32 inh | M1 agonist | PLAP activator
O=S(=O)(NCc1ccco1)c1cccc2cccnc12 | 0.58 | -16* | 1.9 | -0.3 | .
O=C(O)c1ccc2c3c(ncnc13)-c1ccccc1C2=O | 0.44 | -16* | . | -1.2 | 1
O=c1c2ccccc2nc2c3ccccc3c(N3CCOCC3)nn12 | -1.2 | 79 | . | 2.8* | .
COc1cccc(N2CCN(c3ncnc4c3[nH]c3ccc(F)cc34)CC2C)c1 (stereo not given) | -6.1* | -26* | -6.1* | 7.8* | 1.1
CCCOc1ccc(N2C(=O)CC(N(CCc3ccc(OC)cc3)C(=O)c3cccc(F)c3)C2=O)cc1 (stereo not given) | . | . | -4.6* | . | 1.5
c1ccc2[nH]c(CSc3nnc(-c4ccncc4)o3)nc2c1 | 1.1 | 79 | 0.0027 | -0.57 | 2.2*
O=C(CN1CCC(C(O)(c2ccccc2)c2ccccc2)CC1)Nc1cc(Cl)ccc1Cl | . | . | -0.12 | . | 1.2
O=C(NC(=S)Nc1cccc(Cl)c1N1CCCC1)c1ccc(-c2cccc([N+](=O)[O-])c2)o1 | . | . | -0.51 | . | 1.2
Clc1ccc(-c2nnc(-c3ccco3)o2)cc1 | -0.2 | 54 | -4.5* | -0.62 | 1
Cc1ccc(-c2csc3ncnc(N4CCN(C(=O)c5ccccc5)CC4)c23)cc1 | . | . | -3.3 | . | 1.7
O=C(CCS(=O)(=O)Cc1ccccc1)Nc1nc2c(s1)CCCC2 | 0.87 | 76 | -0.44 | -2.4 | 0.8
N#CC(C(=O)NC1CC1)c1nc2ccccc2nc1N1CCN(C/C=C/c2ccccc2)CC1 (stereo not given) | 0.26 | 110 | -11* | 5.5 | 1.4
COc1ccc(C(c2nnnn2Cc2ccccc2)N2CCN(c3nc4ccccc4s3)CC2)cc1OC (stereo not given) | . | . | -3.3 | . | .
O=C(c1ccc([N+](=O)[O-])cc1)N(Cc1ccc(Br)cc1)N1C(=O)CCCC1=O | . | . | -0.72 | . | 1.1
Cc1nn(C)cc1NC(=O)CCSc1nc(-c2ccco2)cc(C(F)(F)F)n1 | -0.49 | 112 | 0.85 | -0.13 | 1.1
Fc1ccc(C(c2nnnn2C2CCCC2)N2CCN(Cc3ccncc3)CC2)cc1 (stereo not given) | -0.037 | 127 | -0.44 | -0.73 | 1.5
OC(CN(c1ccccc1)c1ccccc1)Cn1cnc2ccccc21 (stereo not given) | 0.54 | 61 | -5* | 2.3 | 1.6
COc1ccc(CNC(=O)C(c2ccc(C)o2)N(Cc2cccs2)C(=O)Cc2cccs2)cc1 (stereo not given) | . | . | -7.6* | . | .
COC(=O)COc1ccc(S(=O)(=O)N2CCc3ccccc3C2)cc1C | . | . | . | . | 1.1
CCc1[nH]nc2c1C(c1ccsc1)C(C#N)=C(N)O2 (stereo not given) | . | . | 1.2 | . | .
Cc1ccc(C(=O)C(C(=O)/C=C/c2ccccc2)=C2SCCCS2)cc1 | . | . | -1.7 | . | .
N#CC1=C(SCC(=O)c2cc3ccccc3oc2=O)NC(=O)C(C#N)C12CCCC2 (stereo not given) | -0.89 | 54 | -3.3 | 3.9 | 1.5
Cc1ccc(OCC(=O)NNC(=O)c2cc3ccccc3o2)cc1C | . | . | 1.2 | . | 1.1
COC(=O)C(NC(=O)c1ccc(F)cc1)(Nc1ncc(S(=O)(=O)c2ccc([N+](=O)[O-])cc2)s1)C(F)(F)F (stereo not given) | . | . | -8.2* | . | 1.3
COc1ccccc1NC(=O)CCN1CCCCCC1 | -0.092 | 131 | -0.12 | -0.39 | 0.9
SMILES | M1 antag | Her2 expr inh | Cav32 inh | M1 agonist | PLAP activator
COCc1[nH][nH]c(=O)c1C=Nc1ccccc1 | . | . | 0.046 | . | 2*
CSc1nc2ccc(NS(=O)(=O)c3ccc(Cl)s3)cc2s1 | -0.11 | 91 | -5.6* | -0.057 | 1.3
COCCCn1c(N)c(-c2nc3ccccc3n2C)c2nc3ccccc3nc21 | . | . | -2.2 | . | 2*
CC(C)C[C@H](N)c1nnc(S(=O)(=O)Cc2ccc(F)cc2)o1 | 0.4 | 51 | 2.2 | -0.42 | 0.9
COc1cc(C)c(C(=O)Oc2cc(C)c(C(=O)O)c(O)c2)c(O)c1 | . | . | -4.8* | . | .
CCOc1ccccc1C(=O)N1c2ccccc2Sc2ccccc21 | . | . | -5.6* | . | 1.4
COc1ccc2c(c1)[n+](=O)c(C(C)=O)c(C)n2[O-] | . | . | 1.1 | . | 0.9
CCCOC(=S)Nc1ccccc1 | . | . | -0.44 | . | 1
Cc1nc(NCCCn2ccnc2)c2ccccc2n1 | 0.24 | 73 | 0.013 | -0.022 | 1
CNS(=O)(=O)c1cccc(C(=O)OCC(=O)Nc2ccccc2OC(F)F)c1 | 0.07 | 109 | -0.017 | 0.61 | 1
O=C(O)CCc1cc(I)c(Oc2ccc(O)c(I)c2)c(I)c1 | 0.27 | 84 | . | 5.8 | .
Cc1cc(C)c(C#N)c(SCC(=O)c2ccc(Cl)cc2Cl)n1 | . | . | 0.061 | . | 1
CC(C)c1ccc(N(C(=O)C(F)(F)F)C(C(=O)NC2CCCCC2)c2ccncc2)cc1 (stereo not given) | . | . | . | . | 0.9
CCOC(=O)c1sc(C)c2c1NC(c1ccc(N(C)C)cc1)NC2=O (stereo not given) | . | . | -3.6* | . | 0.9
O=C(c1ccc(S(=O)(=O)N2CCCC2)cc1)N1CCN(Cc2ccc3c(c2)OCO3)CC1 | 0.15 | 95 | 3.9* | -0.14 | 1.5
COc1ccc(C2C=C(c3ccc(Cl)cc3)Nc3nc(NC(C)=O)nn32)cc1 (stereo not given) | -1.7 | 105 | . | 235* | 1.9
CC(=O)N1c2ccccc2C(C)(C)C2CCC(C)CC21 (stereo not given) | . | . | -4.6* | . | .
O=C(Nc1nc2ccccc2s1)C1CCCN1S(=O)(=O)c1ccc(Cl)cc1 (stereo not given) | -0.79 | 99 | -5.3* | 0.91 | 1.1
COC(=O)c1cn(-c2ccccc2)nc1-c1ccncc1 | . | . | 0.41 | . | 1
Clc1ccc2nc(C3CCN(Cc4nnnn4C4CCCCC4)CC3)[nH]c2c1 | . | . | -2.6 | . | .
Cc1cccc(N2CCN(C(=O)C(Cc3ccccc3)n3cccc3)CC2)c1C (stereo not given) | . | . | -4.7* | . | 1.2
Cc1ccc(-c2ccc(/C=N/N3C(=O)C4C5C=CC(C6CC56)C4C3=O)o2)c([N+](=O)[O-])c1 (stereo not given) | . | . | -5.1* | . | 1
O=C(NC1CCCCC1)c1ccc(S(=O)(=O)N2CCOCC2)cc1 | -0.12 | 103 | -0.11 | -0.43 | 0.9
O=C(Nc1nnc(SCc2ccc(F)cc2)s1)C1Cc2ccccc2CN1C(=O)c1ccco1 (stereo not given) | . | . | -5.7* | . | 1.2
COc1ccc(-c2cc(=O)[nH][nH]2)cc1OC | . | . | 0.56 | . | 2.2*
SMILES | M1 antag | Her2 expr inh | Cav32 inh | M1 agonist | PLAP activator
O=C(CSc1nnc(-c2cccs2)n1Cc1ccccc1)NCc1ccc2c(c1)OCO2 | . | . | -4.7* | . | 1.1
COc1cccc(C(=O)Oc2c(CN3CCOCC3)cc(Cl)c3cccnc23)c1 | . | . | -0.88 | . | 2.6*
COc1cc(CCC(=O)Nc2cc(Cl)ccc2N2CCN(C)CC2)cc(OC)c1OC | 0.16 | 93 | 1.6 | -0.018 | 1.5
Cc1ccc(S(=O)(=O)NCC(=O)N(CC(=O)NC2CCCC2)c2ccc3c(c2)OCCO3)cc1 | 0.51 | 101 | . | 0.16 | 1.3
O=C(NCCn1ccc2ccccc21)c1ccc(S(=O)(=O)N2CCOCC2)cc1 | 0.48 | 80 | 0.22 | -0.57 | 1
COc1ccc(CN(Cc2cc3cc4c(cc3[nH]c2=O)OCO4)C(=O)NC2CCCCC2)cc1 | 0.54 | 116 | -6.7* | -1.3 | 1.6
Cc1nc2ccc(NC(=S)NC(C)C)cc2nc1C | . | . | 1.2 | . | 1.2
